Hits are enriched below; roughly 1.8% of the tested compounds scored in any of these assays.
HEK293 tox = qHTS of GLP-1 Receptor Inverse Agonists: Cytotox Screen; HEK293 cAMP-luciferase reporter cells, luminescence, 24 h; Potency, µM (top dose mostly 38.3 µM), inactives show top-dose activity change, negative = inhibition, most hits filed as inhibitors; 0.13% of 410,000 active;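 further: loss of luciferase light is scored as toxicity; potency means the concentration at half of the fitted maximal effect; on the % scale 0 is the no-effect control and ±100 the full control effect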
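MLSMR compounds, 24 hr on cells at 37 deg C/5% CO2; luminescence after luciferase reagent (12 min RT). Inhibition counted as the undesired cytotoxic outcome.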
TSHR antagonist = Antagonists of the Thyroid Stimulating Hormone Receptor: HTS campaign | Thyrotropin receptor (Homo sapiens), P16473 | TSHR-expressing cells, TSH-stimulated cAMP HTRF, 2 h; hits give low values | activity change, negative = inhibition, % at 11.5 µM | 0.2% of 330,000 active | AID 504810, 2011;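 active means activity change below a set negative limit, meaning inhibition stronger than a set level, cut at about -70% in these data; inconclusive means activity change between two set negative limits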; further: on the % scale 0 is the no-effect control and ±100 the full control effect
Target sequence (P16473 whole entry, looked up): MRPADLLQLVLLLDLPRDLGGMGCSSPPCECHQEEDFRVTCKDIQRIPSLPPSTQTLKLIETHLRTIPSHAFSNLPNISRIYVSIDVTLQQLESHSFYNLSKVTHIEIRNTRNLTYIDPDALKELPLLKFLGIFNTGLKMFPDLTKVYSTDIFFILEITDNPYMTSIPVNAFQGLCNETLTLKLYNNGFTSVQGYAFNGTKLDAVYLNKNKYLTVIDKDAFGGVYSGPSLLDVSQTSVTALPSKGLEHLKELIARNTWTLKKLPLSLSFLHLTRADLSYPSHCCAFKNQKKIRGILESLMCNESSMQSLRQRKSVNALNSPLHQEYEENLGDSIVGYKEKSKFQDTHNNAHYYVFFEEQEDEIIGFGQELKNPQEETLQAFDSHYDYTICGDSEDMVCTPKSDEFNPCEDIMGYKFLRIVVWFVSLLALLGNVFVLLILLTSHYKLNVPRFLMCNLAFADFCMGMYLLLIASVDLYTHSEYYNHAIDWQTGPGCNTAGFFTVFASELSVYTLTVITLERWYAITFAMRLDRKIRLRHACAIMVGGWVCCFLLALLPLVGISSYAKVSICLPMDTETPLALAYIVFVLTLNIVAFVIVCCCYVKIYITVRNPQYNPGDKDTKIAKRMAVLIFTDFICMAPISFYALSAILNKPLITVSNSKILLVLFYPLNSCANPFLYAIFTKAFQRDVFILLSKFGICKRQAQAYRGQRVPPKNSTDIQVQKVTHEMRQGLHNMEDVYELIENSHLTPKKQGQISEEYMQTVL
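Inhibition of cAMP made by TSHR-expressing cells under TSH stimulation (4nM final, EC80; 2 h, 37 deg C) is quantified with a one-step lysis HTRF kit, anti-cAMP cryptate versus cAMP-d2.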
GLP1R ag = qHTS of GLP-1 Receptor Agonists. Glucagon-like peptide 1 receptor (Homo sapiens), P43220. HEK293 GLP-1R CRE-luciferase, luminescence, 4-6 h; cells express a hypersensitive GLP-1R form. Potency, µM (titrated, usually from 45.6 µM), for the others: top-dose activation, actives largely listed as activators. 0.007% of 380,000 active; further: potency means the concentration at half of the fitted maximal effect; % of control where 0% means no effect
GLP1R inv ag = qHTS of GLP-1 Receptor Inverse Agonists (Inhibition Mode) | Glucagon-like peptide 1 receptor (Homo sapiens), P43220 | HEK293 GLP-1R CRE-luciferase, luminescence, 24 h; GLP-1R form is constitutively active | Potency, µM (doses to about 38.3 µM), for inactives: at the top dose activity change, negative = inhibition, actives largely listed as inhibitors | 1.6% of 410,000 active | AID 624417, 2012; further: potency means the concentration at half of the fitted maximal effect; on the % scale 0 is the no-effect control and ±100 the full control effect; nearly all actives have a fitted effect of over 55% in size
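HEK293 cells stably co-expressing constitutively active GLP-1R and a cAMP-responsive luciferase reporter were seeded in DMEM with 10% Nu serum, given compounds after 12 h, and incubated 24 h at 37 deg C. Luminescence was then read.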
PTHR1 agonist = qHTS for PTHR1 Agonists: Primary Screen | AID 743266, 2014 | Potency, µM (top dose mostly 115 µM), without a hit: at the highest dose activation, usual class: activators | HEK293 GP2 PTHR1 cells, GloSensor cAMP luminescence, 1 h | Parathyroid hormone/parathyroid hormone-related peptide receptor (Homo sapiens), Q03431 | 0.075% of 410,000 active; further: potency means the concentration at half of the fitted maximal effect; nearly all actives have a fitted effect of over 55% in size
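HEK-293-derived GP2 cells expressing PTHR1 and a GloSensor cAMP reporter, 3,000/well, plated overnight, given luciferin plus IBMX (each 0.5 mM as added) for 1 h at 37 °C, then compound for 1 h at 37 °C. Luminescence was read after 15 min at room temperature.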
* marks the source's active call; other numbers are inactive results; i = inactive; ? = inconclusive; / = no result given; [ ] = another dose, or the depositor's remark. Unless noted, the call rests on the fitted dose curve; in most records, active means well fitted curve in the direction sought with a large enough effect; inconclusive means small, poorly fitted or top-dose-only effect, or another doubt; inactive means no such curve, though single readings can be large; an effect the other way counts as inactive or inconclusive.

SMILES	HEK293 tox	TSHR antagonist	GLP1R ag	GLP1R inv ag	PTHR1 agonist
Cc1cccc(Oc2ccc(S(=O)(=O)N3CCCCC3)cc2NC(=O)C2=COCCO2)c1	7%	24	7%	10µM*	-7%
C(=N\Nc1nc2ccccc2[nH]1)/c1ccccn1	11µM*	-6	-12%	?	-95%
COc1ccc(-c2coc3c(C(=O)NCCN(C)C)cccc23)c(C)c1	5%	/	3%	11µM*	i
Cc1ccc(-c2cc(-c3ccc4c(c3)NC(=O)CO4)nc3c2COc2ccccc2-3)cc1	0%	/	-2%	12%	-14%
CCn1c(=N)n(CC(=O)c2ccc(Cl)c(Cl)c2)c2ccccc21	-26%	-4	15%	?	i
C=CCn1nc([N+](=O)[O-])nc1Sc1cccc2cccnc12	2.8µM*	-1	-21%	?	i
CCOC(=O)c1ccc(NC(=S)Nc2ccc(Cl)cn2)cc1	-1%	-1	-6%	-8%	?
COc1ccc(Cl)cc1Nc1ncnc2c1nc1n2CCCC1	-10%	/	/	-19%	-15%
CN(C)c1ccc(-c2nc3ccccc3c(=O)[nH]2)cc1	8%	-1	-9%	8.9µM*	-25%
CCN(Cc1ccccc1)c1ncnc2c1nnn2C	-5%	/	/	22%	8%
N[C@@H](C(=O)N[C@H]1C(=O)N2C(C(=O)O)=C(Cl)CC[C@H]12)c1ccccc1	/	/	-3%	/	/
CCCOc1ccc(-c2nc(N3CCN(CC)CC3)c3ccccc3n2)cc1	-28%	13	13%	7.9µM*	-18%
CCOC(=O)C1(Cc2cccc(OC)c2)CCN(Cc2cccc(OC)c2OC)CC1	-21%	21	7%	?	-32%
COc1cc(/C=C/c2ccc3cccc(O)c3n2)cc(OC)c1OC	?	-3	17%	?	i
Cc1ccc2cc(NC(=O)c3ccc(C(C)(C)C)cc3)ccc2n1	-35%	-16	-4%	4µM*	-29%
S=C(Nc1ccc(Nc2ccccc2)cc1)Nc1ccccn1	?	-29	13%	2.2µM*	-31%
CCOc1ccccc1N=C1SC(CC(=O)Nc2ccc(OC)cc2OC)C(=O)N1CCC1=CCCCC1 (centres undefined)	2%	1	0%	2.8µM*	-19%
CCOC(=O)C1(CCCc2ccccc2)CCN(C(=O)CSC)CC1	4%	2	13%	?	-18%
CC1(C(=O)N(Cc2ccccc2)Cc2ccccc2)CC1(Br)Br (centres undefined)	5%	46	-7%	4µM*	-58%
CCCc1[nH]c2ccc(C#N)cc2c1CCC	?	6	-2%	10µM*	-10%
CN(C)c1ccc(N=Nc2ccccc2Br)cc1	?	5	-4%	?	-86%
COc1cccc(NC(=O)NCCc2ccc(Cl)cc2)c1	1%	0	10%	10µM*	i
CCN(CC)CCNC(=O)c1ccc2c(=O)n3nc(Nc4cccc(Cl)c4C)sc3nc2c1	-25%	/	/	?	?
CCc1nn2cc(-c3ccccc3)nc2s1	-5%	3	-15%	5.6µM*	-26%
COC(=O)c1sc(S(=O)(=O)N2CCN(c3ccccc3F)CC2)c(C(=O)OC)c1C	?	-13	21%	11µM*	-23%
SMILES	HEK293 tox	TSHR antagonist	GLP1R ag	GLP1R inv ag	PTHR1 agonist
CCc1ccc(NC(=O)C(CC)n2c(=O)c(-c3ccccc3NC(C)=O)nc3ccccc32)cc1 (centres undefined)	-23%	/	/	11µM*	i
COc1ccccc1NC(=S)NC1CCCCC1	-1%	39	0%	-19%	-18%
COc1ccc(-c2ccc(/C=N/NC(=O)Cc3nnc(N)s3)o2)cc1Cl	-44%	-5	-4%	11µM*	-5%
NC(=O)c1ccccc1NC(=O)CN1CCN(Cc2ccccc2)CC1	-4%	-3	0%	-10%	i
CCC(C)n1c(SCc2ccccc2)nc2ccsc2c1=O (centres undefined)	11%	-6	1%	7.9µM*	i
CCN(CC)CC(O)c1ccc2ccc3ccc(O)cc3c2c1 (centres undefined)	?	/	-4%	11µM*	-24%
CCc1ccc2nc(NC(=O)C3CSC4(C)CCC(=O)N34)sc2c1 (centres undefined)	-17%	-18	12%	5.6µM*	i
CC1=NN(C(=O)CSCc2ccccc2)C(O)(c2ccc(F)cc2)C1 (centres undefined)	-4%	-11	14%	7.9µM*	-9%
Cc1cccc(S(=O)Cc2ccc(C(=O)NC3CCCCCC3)o2)c1 (centres undefined)	-20%	/	/	-5%	0%
Cc1ccc(S(=O)(=O)Nc2ccccc2N(C)S(=O)(=O)c2ccc(C)cc2)cc1	9%	-75*	8%	?	-4%
CCCn1c(CNC(=O)c2ccccc2)nc2ccccc21	-6%	7	-5%	-4%	i
Cc1cc(C)cc(Nc2nc(-c3ccc(S(=O)(=O)N4CCCC4)cc3)cs2)c1	-18%	-23	1%	3.5µM*	-64%
O=C(Nc1ncccn1)C12CC3CC(CC(C3)C1)C2	13%	2	6%	3%	i
COc1cccc(NC(=S)N2CCN(C/C=C/c3ccccc3)CC2)c1	-23%	10	5%	5.6µM*	i
COc1ccccc1N1CCN(C(=O)Cc2c(C(=O)O)c(C)cn2C)CC1	6%	/	/	7%	i
COc1cc(/C=N/Nc2nc(Nc3ccc(C)cc3)nc(-n3nc(C)cc3C)n2)cc(OC)c1OC	4.5µM*	20	7%	?	i
